# The list is not random: actives were taken first. Their share in the collection is about 12%.
# HP1b chromo inh = HP1-beta chromodomain-methylated histone interaction inhibition; P83916; AlphaScreen HP1-beta / biotin-H3K9me3 peptide binding; Potency, µM (series often up to 114 µM), usual class: inhibitors; hit rate 0.56% among 390,000; note: nearly all actives have a fitted effect of over 70% in size
# Target sequence (P83916 whole entry, looked up): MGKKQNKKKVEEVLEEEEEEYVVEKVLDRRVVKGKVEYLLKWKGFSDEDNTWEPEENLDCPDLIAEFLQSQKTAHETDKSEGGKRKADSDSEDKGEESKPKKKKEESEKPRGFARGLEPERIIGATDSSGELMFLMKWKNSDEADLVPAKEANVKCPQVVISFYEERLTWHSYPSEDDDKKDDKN
#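 AlphaScreen: HP1-beta (50 nM) preformed 30 min with biotin-H3(1-18)K9me3 peptide (50 nM) in PBS pH 7.4, 0.01% Tween-20. Compound added for 30 min at RT, then streptavidin donor/nickel chelate acceptor beads (10 ug/mL) for 30 min.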
# Sfp PPTase inh = inhibitors of Bacillus subtilis Sfp phosphopantetheinyl transferase; Q9F4F7; Biochemical Sfp PPTase activity, qHTS; Potency, µM, most hits filed as inhibitors; hit rate 3.5% among 310,000; AID 1490;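 note: the enzyme is Sfp with the accession as filed and its product quenches rhodamine fluorescence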
#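 Step 1, compound plus 15 nM Sfp-PPTase, 15 min, room temperature. Step 2, add rhodamine-CoA (5 uM) and BHQ-2-YbbR (12.5 uM). Step 3, read 525/598 nm fluorescence at 0 and 30 min.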
# G9a inh = inhibitors of human histone lysine methyltransferase G9a. Q96KQ7. G9a H3K9 monomethylation, AlphaScreen, 2 h. Potency, µM (highest dose often 102 µM), most hits filed as inhibitors. hit rate 8.8% among 350,000. AID 504332; note: nearly all actives have a fitted effect of over 75% in size
# Target sequence (Q96KQ7 913-1193 limits assumed): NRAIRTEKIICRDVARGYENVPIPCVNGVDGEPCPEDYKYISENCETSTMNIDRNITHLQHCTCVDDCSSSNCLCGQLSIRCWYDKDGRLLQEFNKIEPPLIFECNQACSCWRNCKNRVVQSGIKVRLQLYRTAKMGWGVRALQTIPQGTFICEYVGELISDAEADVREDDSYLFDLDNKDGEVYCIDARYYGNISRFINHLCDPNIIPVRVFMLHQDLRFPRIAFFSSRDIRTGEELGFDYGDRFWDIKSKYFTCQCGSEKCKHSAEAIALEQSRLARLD
#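 AlphaScreen read-out: biotin-H3K9 peptide (500 nM) methylation by 20 nM enzyme with 20 uM SAM, 2 h at room temperature after 15 min compound preincubation; anti-monomethyl H3K9 antibody plus donor/acceptor beads, 10 min dark.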
# BAZ2B block = blocks human BAZ2B. Q9UIF8. AID 504333. hit rate 4.4% among 360,000. AlphaScreen BAZ2B-H3K14Ac peptide displacement. Potency, µM (titrated, usually from 114 µM), most hits filed as inhibitors; note: nearly all actives have a fitted effect of over 60% in size
#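 BAZ2B 50 nM plus b-H3(5-23)K14Ac 50 nM, PBS pH 7.4/0.01% Tween-20, 30 min RT; compound added (max 110 uM), 30 min RT; streptavidin donor/Ni-chelate acceptor beads 10 ug/mL final, 20 min dark; AlphaScreen read.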
# JMJD2A Tudor = inhibitors of human JMJD2A Tudor domain; AlphaScreen JMJD2A-Tudor / H3K4me3 peptide binding; Potency, µM (titrated, usually from 114 µM), usual class: inhibitors; hit rate 4.4% among 390,000; note: nearly all actives have a fitted effect of over 50% in size
# A number is an active result; – = inactive; ? = inconclusive; · = not tested or not shown; ! = not confirmed by another sample; [ ] = dose if it differs, or a comment. Calls come from the whole dose curve; as a rule, active = well fitted curve in the direction sought with a large enough effect; inconclusive = small, poorly fitted or top-dose-only effect, or another doubt; inactive = no such curve, though single readings can be large; an effect the other way counts as inactive or inconclusive.
SMILES,HP1b chromo inh,Sfp PPTase inh,G9a inh,BAZ2B block,JMJD2A Tudor
O=C(Nc1nc(-c2ccco2)c(-c2ccco2)s1)C1CCC1,50µM,28µM,?,32µM,40µM
O=C(Nc1ccc(N2CCOCC2)cc1N1CCOCC1)c1ccco1,?,–,?,–,56.2µM
Cc1nnc(SCC(=O)N(CC(C)C)c2c(N)n(Cc3ccccc3)c(=O)[nH]c2=O)n1N,–,·,10µM,–,–
Cc1ccc(S(=O)(=O)Oc2ccc(/C=N/N=C3/NC(=O)C(CC(=O)O)S3)cc2)cc1 (centres undefined),–,–,–,?,–
S=c1[nH]nc(COc2ccccc2)n1/N=C/c1ccc(Cl)cc1Cl,–,–,?,–,–
C/C(N)=C(/C#N)C(=O)COC(=O)COc1ccc(Cl)cc1C,–,–,50µM,–,–
NNc1nc(C(F)(F)F)nc2ccccc12,–,50.1µM,31.6µM,–,–
Cc1ccc(CNC(=O)CSCc2ccccc2)cc1,–,–,–,–,–
CCCn1c(C)nc2c(NCCN(C(C)C)C(C)C)nc(C)nc21,·,–,·,·,·
O=C(Nn1c(O)c(C=C2N=c3ccccc3=N2)sc1=S)c1ccccc1,–,–,1.4µM,–,–
CCc1ccc2c(c1)/C(=C/C(=O)c1cccs1)C(=O)N2,–,45µM,11µM,11µM,13µM
CCCC[C@H](CC)CN=C(N)NC(N)=NCCCCCCN=C(N)NC(N)=NC[C@@H](CC)CCCC,·,8.91µM,?,·,·
CCCCn1c(=O)[nH]c(=O)c2c1nc(-c1ccc(-c3ccccc3)cc1)n2C,–,–,39.8µM,–,–
Cc1csc2c(=O)sc(NC(=O)c3cccs3)nc12,–,–,?,50.1µM,–
CCOCc1nnc(NC(=O)c2cc(C(=O)OC)cc([N+](=O)[O-])c2)s1,–,–,50.1µM,?,44.7µM
CCOC(=O)C1Nc2ccccc2C2c3ccccc3CC12 (centres undefined),–,·,·,·,–
CCCSc1nc(O)c(C(c2ccc(OC)c(O)c2)c2c(O)nc(SCCC)n(C)c2=O)c(=O)n1C,–,?,10µM,–,–
Cc1cc(OC(C)C(=O)N(Cc2ccco2)Cc2ccccc2F)cc(C)c1Cl (centres undefined),–,·,–,–,–
CCN(CC)S(=O)(=O)c1ccc(NC(=O)CNC2CCCCC2)cc1,?,–,25µM,79µM,5.6µM
COc1ccc(OC2C=CC(c3ccccc3)OC2CO)c(C(C)=O)c1 (centres undefined),·,–,·,·,·
NCCCCNCCCN,–,?,11µM!,–,–
Cc1ccc(CSc2nnc([C@@H]3CCCN3)o2)cc1,–,–,·,–,–
O=C(CN1C(=O)COc2ccc(S(=O)(=O)N3CCCC3)cc21)N1CCN(c2ccccc2F)CC1,–,·,–,–,–
CCN(CC)c1ccc(NC(=O)c2cccn2-c2nnc(N3CCCCC3)s2)c(C)c1,?,·,?,32µM,50µM
CCOC(=O)Oc1ccc(/C=C2\N=C(C)OC2=O)cc1,–,–,–[2.33 µM],–,–
SMILES,HP1b chromo inh,Sfp PPTase inh,G9a inh,BAZ2B block,JMJD2A Tudor
COc1ccccc1[C@@H]1C(c2ccc(F)cc2)=NN(c2ccc(Br)cc2)[C@H]1C(=O)N1CCOC1=O,·,–,–,·,·
CCCCN(C)C(=O)C1CCN(CCCc2ccccc2)CC1,?,–,?,56.2µM,8.91µM
COC(=O)c1[nH]c(C)c(/C(O)=C2\C(=O)C(=O)N(CCN3CCOCC3)C2c2ccc(C)o2)c1C (centres undefined),–,–,45µM,–,?
COc1ccc(CC(=O)Nc2c(C(=O)N3CCN(c4ccccc4OC)CC3)oc3ccccc23)cc1OC,–,–,35µM,?,?
COc1cccc(-c2cn3c(n2)sc2cc(C(=O)NCCc4ccccc4)ccc23)c1,–,·,–,–,–
O=C(/C=C/c1ccco1)NC1CCCC1,–,28µM,?,?,–
CC(=N\O)/C(CN(C)C)=N/O,–,–,?,–,79µM
O=C1CC[C@H](OCc2ccccc2)CCN1[C@H](CSc1ccccc1)Cc1ccccc1,–,–,?,–,–
COc1ccc(/C=C(\NC(=O)c2ccccc2)C(=O)NC2CCCCC2)cc1,–,·,–,–,–
CC(C)C(=O)N[C@@H]1CCCN1C(=O)/C=C\c1ccccc1,·,–,·,·,·
COc1ccc(O[C@H]2C=C[C@@H](c3ccccc3)O[C@H]2COC(=O)CC/C(C)=N\O[C@@H](C)CN2CCCc3nc(C)c(C)cc32)cc1,·,–,·,·,·

# Source: PubChem BioAssay
